Data from PubChem BioAssay (NCI).
The panel holds about 79,000 compounds, 15% with a hit somewhere; the sample as a whole holds those more often. Active and inactive are the calls of the source. No stated cut-off is given here; in the data, active means growth inhibition above about 70%; inactive means the rest.

Experiment: NCI Yeast Anticancer Drug Screen. Data for the bub3 strain (AID 167)
Details: S. cerevisiae bub3 mutant strain, at 50.0 µM, stronger effect = higher value
Method in brief: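 In this screen, a yeast mutant lacking normal mitotic checkpoint function is challenged with compound. Relative growth versus vehicle gives the inhibition value.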

| Compound | growth inhibition |
| --- | --- |
| O=[N+]([O-])c1cc(F)c(Sc2cc(Br)c([N+](=O)[O-])cc2F)cc1Br | 28.9% (inactive) |
| C=CS(=O)(=O)c1ccc(C)cc1 | 75.8% (active) |
| NC(CSSCC(N)C(=O)Nc1ccc2ccccc2c1)C(=O)Nc1ccc2ccccc2c1 (stereo not given) | 89.5% (active) |
| COc1ccc(C2=CCC3C4CC=C5CC(O)CCC5(C)C4CCC23C)s1 (stereo not given) | 66% (inactive) |
| O=C(O)COc1ccccc1C(=O)O | 11.6% (inactive) |
| O=[N+]([O-])c1ccc(NNS(=O)(=O)c2ccccc2)c([N+](=O)[O-])c1 | -2% (inactive) |
| CCOc1nc(N)nc(C)c1N=Nc1ccc(Cl)cc1 | 97.3% (active) |
| Nc1ccc2c(c1)CCc1ccccc1-2 | 81.5% (active) |
| O=c1c2cc3c(cc2c2cccc4c2n1CCC4)OCO3 | 20.4% (inactive) |
| O=C(COc1ccc(Br)cc1Br)N1N=C(c2ccc([N+](=O)[O-])o2)CC1(O)c1ccccc1 (stereo not given) | 59.6% (inactive) |
| Nc1cc(Br)cc2c1[nH]c1ccc(Br)cc12 | 98.5% (active) |
| Clc1ccccc1CCc1cc(-c2ccccc2)n[nH]1 | 93.2% (active) |
| O=C(CSc1nnc(-c2ccc(N=Cc3ccc(Cl)cc3)cc2)o1)Nc1ccccc1Cl | -11.8% (inactive) |
| COC(=O)CCCCC(=O)N(C(C)C)C(C)C | -3.5% (inactive) |
| CCc1ccccc1NC(=O)C(=O)CC(=O)c1ccc(Cl)s1 | -9.55% (inactive) |
| CCNC(=S)N/N=C/c1ccccn1 | 82.5% (active) |
| [N-]=[N+]=Nc1c(C=O)c(=O)n(-c2ccccc2)c2ccccc12 | 63.6% (inactive) |
| COc1cc2c(c(O)c1C)C(=O)C(Cl)=CC2=O | 99.2% (active) |
| O=c1[nH]c(=O)c2cc([N+](=O)[O-])cc([N+](=O)[O-])c2[nH]1 | 78.3% (active) |
| CCOC(=O)NC(=S)Nc1ccsc1 | 24.8% (inactive) |

| Compound | growth inhibition |
| --- | --- |
| O=C(/C(O)=C(\O)C(=O)N(C1CCCCC1)C1CCCCC1)N(C1CCCCC1)C1CCCCC1 | 95.5% (active) |
| Nc1nccc2c1ncn2C1C=C(CO)C(O)C1O (stereo not given) | 57.1% (inactive) |
| NC(=Nc1ccccc1)c1ccc2c(c1)c1c(n2Cc2ccccc2)CCCC1 | 98.2% (active) |
| CC/C(=C(/CC)c1ccc(O)cc1)c1ccc([O-])cc1.CC/C(=C(/CC)c1ccc(O)cc1)c1ccc([O-])cc1.O=C([CH-]C(=O)c1ccccc1)c1ccccc1.O=C([CH-]C(=O)c1ccccc1)c1ccccc1.[Ti+4] | 90.2% (active) |
| CC(=O)c1c(O)c2ccc(Cl)cc2[nH]c1=O | 38.2% (inactive) |
| CCOC(=O)c1cnccc1CC1(C#N)c2ccccc2C=CN1C(=O)c1ccccc1 (stereo not given) | 75% (active) |
| O=c1cc(-c2ccccc2)oc(-c2ccccc2)c1 | 20% (inactive) |
| CCCCCC/C=C\C=O | 79.5% (active) |
| O=C1NC(=O)C(c2ccccc2)(c2ccccc2)C2CC3c4[nH]c5ccccc5c4CCN3CC12 (stereo not given) | 37.5% (inactive) |
| Nc1ccc(-c2ccc(N)cc2S(=O)(=O)O)c(S(=O)(=O)O)c1 | 1.8% (inactive) |
| Oc1ccc2ccccc2c1/C=N\Sc1ccccc1 | 98.1% (active) |
| CCCC(C)c1ccc(O)cc1 (stereo not given) | 24.6% (inactive) |
| CCOC(=O)/C(=C\c1ccc(Cl)cc1)C(C)=O | 92.2% (active) |
| O=C(O)C(SC1=NNC2(C(=O)N1)c1ccccc1-c1ccccc12)SC1=NNC2(C(=O)N1)c1ccccc1-c1ccccc12 | 98% (active) |
| Cc1sc(Cc2ccccc2)nc1-c1ccc(N=Cc2ccc(N(CCOS(C)(=O)=O)CCOS(C)(=O)=O)cc2)cc1 | 91.3% (active) |
| CCCCc1ccc(Nc2nc(N)c3[nH]cnc3n2)cc1 | 34.7% (inactive) |
| O=C(c1c(F)c(F)c(F)c(F)c1F)n1c(=S)n(C(=O)c2c(F)c(F)c(F)c(F)c2F)c2ccccc21 | 49.1% (inactive) |
| Cc1ccnc2sc3ccccc3c(=O)c12 | 83.5% (active) |
| O=[N+]([O-])c1ccc2c(c1)CCc1ccccc1-2 | 20.4% (inactive) |
| NNc1ccc(Br)cc1 | 91% (active) |

Experiment: NCI Yeast Anticancer Drug Screen. Data for the mlh1 rad18 strain (AID 175)
Details: S. cerevisiae mlh1 rad18 strain growth inhibition; at 5.0 µM (retest, dose inferred, filed as 0.5); stronger effect = higher value
Method in brief: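 Cells of a genetically altered yeast strain, deficient in DNA damage repair, were treated with compound. Their growth was then compared with that of vehicle-treated cultures to give inhibition.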

| Compound | growth inhibition |
| --- | --- |
| O=[N+]([O-])c1cc(F)c(Sc2cc(Br)c([N+](=O)[O-])cc2F)cc1Br | 0% (inactive) |
| C=CS(=O)(=O)c1ccc(C)cc1 | 6% (inactive) |
| NC(CSSCC(N)C(=O)Nc1ccc2ccccc2c1)C(=O)Nc1ccc2ccccc2c1 (stereo not given) | 68% (inactive) |
| COc1ccc(C2=CCC3C4CC=C5CC(O)CCC5(C)C4CCC23C)s1 (stereo not given) | 19% (inactive) |
| O=C(O)COc1ccccc1C(=O)O | 1% (inactive) |
| O=[N+]([O-])c1ccc(NNS(=O)(=O)c2ccccc2)c([N+](=O)[O-])c1 | 0% (inactive) |
| CCOc1nc(N)nc(C)c1N=Nc1ccc(Cl)cc1 | 25% (inactive) |
| Nc1ccc2c(c1)CCc1ccccc1-2 | 2% (inactive) |
| O=c1c2cc3c(cc2c2cccc4c2n1CCC4)OCO3 | -2% (inactive) |
| O=C(COc1ccc(Br)cc1Br)N1N=C(c2ccc([N+](=O)[O-])o2)CC1(O)c1ccccc1 (stereo not given) | 22% (inactive) |
| Nc1cc(Br)cc2c1[nH]c1ccc(Br)cc12 | 58% (inactive) |
| Clc1ccccc1CCc1cc(-c2ccccc2)n[nH]1 | -4% (inactive) |
| O=C(CSc1nnc(-c2ccc(N=Cc3ccc(Cl)cc3)cc2)o1)Nc1ccccc1Cl | 2% (inactive) |
| COC(=O)CCCCC(=O)N(C(C)C)C(C)C | 5% (inactive) |
| CCc1ccccc1NC(=O)C(=O)CC(=O)c1ccc(Cl)s1 | 0% (inactive) |
| CCNC(=S)N/N=C/c1ccccn1 | -33% (inactive) |
| [N-]=[N+]=Nc1c(C=O)c(=O)n(-c2ccccc2)c2ccccc12 | 6% (inactive) |
| COc1cc2c(c(O)c1C)C(=O)C(Cl)=CC2=O | 99% (active) |
| O=c1[nH]c(=O)c2cc([N+](=O)[O-])cc([N+](=O)[O-])c2[nH]1 | 5% (inactive) |
| CCOC(=O)NC(=S)Nc1ccsc1 | -7% (inactive) |

| Compound | growth inhibition |
| --- | --- |
| O=C(/C(O)=C(\O)C(=O)N(C1CCCCC1)C1CCCCC1)N(C1CCCCC1)C1CCCCC1 | 14% (inactive) |
| Nc1nccc2c1ncn2C1C=C(CO)C(O)C1O (stereo not given) | 18% (inactive) |
| NC(=Nc1ccccc1)c1ccc2c(c1)c1c(n2Cc2ccccc2)CCCC1 | -1% (inactive) |
| CC/C(=C(/CC)c1ccc(O)cc1)c1ccc([O-])cc1.CC/C(=C(/CC)c1ccc(O)cc1)c1ccc([O-])cc1.O=C([CH-]C(=O)c1ccccc1)c1ccccc1.O=C([CH-]C(=O)c1ccccc1)c1ccccc1.[Ti+4] | 80% (active) |
| CC(=O)c1c(O)c2ccc(Cl)cc2[nH]c1=O | 72% (active) |
| CCOC(=O)c1cnccc1CC1(C#N)c2ccccc2C=CN1C(=O)c1ccccc1 (stereo not given) | 3% (inactive) |
| O=c1cc(-c2ccccc2)oc(-c2ccccc2)c1 | -123% (inactive) |
| CCCCCC/C=C\C=O | 0% (inactive) |
| O=C1NC(=O)C(c2ccccc2)(c2ccccc2)C2CC3c4[nH]c5ccccc5c4CCN3CC12 (stereo not given) | 1% (inactive) |
| Nc1ccc(-c2ccc(N)cc2S(=O)(=O)O)c(S(=O)(=O)O)c1 | -7% (inactive) |
| Oc1ccc2ccccc2c1/C=N\Sc1ccccc1 | 6% (inactive) |
| CCCC(C)c1ccc(O)cc1 (stereo not given) | 2% (inactive) |
| CCOC(=O)/C(=C\c1ccc(Cl)cc1)C(C)=O | 79% (active) |
| O=C(O)C(SC1=NNC2(C(=O)N1)c1ccccc1-c1ccccc12)SC1=NNC2(C(=O)N1)c1ccccc1-c1ccccc12 | -15% (inactive) |
| Cc1sc(Cc2ccccc2)nc1-c1ccc(N=Cc2ccc(N(CCOS(C)(=O)=O)CCOS(C)(=O)=O)cc2)cc1 | 82% (active) |
| CCCCc1ccc(Nc2nc(N)c3[nH]cnc3n2)cc1 | 22% (inactive) |
| O=C(c1c(F)c(F)c(F)c(F)c1F)n1c(=S)n(C(=O)c2c(F)c(F)c(F)c(F)c2F)c2ccccc21 | 29% (inactive) |
| Cc1ccnc2sc3ccccc3c(=O)c12 | 11% (inactive) |
| O=[N+]([O-])c1ccc2c(c1)CCc1ccccc1-2 | 16% (inactive) |
| NNc1ccc(Br)cc1 | 33% (inactive) |
